What all share (test): NCI-60 one-dose screen, 48 h (100 = growth as untreated, 0 = no growth, -100 = all killed)
One assay concerns SR leukemia. The note with it: 10 µM unless noted.
Another assay concerns RPMI-8226 leukemia. The note with it: 10 µM unless noted.
A further assay has as its system OVCAR-5 ovarian. The note with it: 10 µM unless noted.
Another assay has as its system OVCAR-4 ovarian. The note with it: 10 µM unless noted.
The next assay has as its system SK-OV-3 ovarian. The settings on record: 10 µM unless noted.
The next assay concerns IGROV1 ovarian. The note with it: 10 µM unless noted.
Another assay has as its system OVCAR-3 ovarian. The note with it: 10 µM unless noted.
The subject of the next assay is NCI/ADR-RES ovarian. The note with it: 10 µM unless noted.
Another assay relates to T-47D breast. The settings on record: 10 µM unless noted.
The next assay deals with MDA-MB-435 melanoma. The settings on record: 10 µM unless noted.
The subject of another assay is SW-620 colon. The settings on record: 10 µM unless noted.
The subject of a further assay is MCF7 breast. The settings on record: 10 µM.
The next assay relates to HCT-116 colon. The settings on record: 10 µM unless noted.
In a further assay the test system is HCC-2998 colon. The settings on record: 10 µM unless noted.
Another assay concerns KM12 colon. The note with it: 10 µM unless noted.
Another assay relates to OVCAR-8 ovarian. The settings on record: 10 µM unless noted.
A further assay relates to HS 578T breast. The note with it: 10 µM unless noted.
The test system of the next assay is BT-549 breast. The settings on record: 10 µM unless noted.

The panel holds about 83,000 compounds, 20% with a hit somewhere; the sample as a whole holds those more often.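 Each cell line was grown in a 96-well plate and treated with one concentration of compound for 48 hours. Values below 10 were considered active.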 Unmarked numbers belong to inactive results. Activity calls are given as the source filed them.

Regarding `O=C1OCc2cccc3cccc1c23`, the growth is 93.1% in the assay on SR leukemia; 100% in the assay on RPMI-8226 leukemia; 108% in the assay on OVCAR-5 ovarian; 97.1% in the assay on OVCAR-4 ovarian; 112% in the assay on SK-OV-3 ovarian; 102% in the assay on IGROV1 ovarian. Besides, the growth is 110% in the assay on OVCAR-3 ovarian; 108% in the assay on NCI/ADR-RES ovarian; 114% in the assay with T-47D breast; 115% in the assay with MDA-MB-435 melanoma; 98.2% in the assay with SW-620 colon; 86.3% in the assay on MCF7 breast. For the same compound, the growth is 104% with HCT-116 colon, 106% in the assay with HCC-2998 colon and 104% in the assay with KM12 colon.

Regarding `CCCCCCCCCCCCCCCC[N+](C)(CCO)Cc1cnc[nH]1` (configuration not stated), the growth was -58.3% (active) with RPMI-8226 leukemia; -4.26% (active) with OVCAR-8 ovarian; -13.7% (active) with OVCAR-5 ovarian; -1.06% (active) in the assay on OVCAR-4 ovarian; -21% (active) in the assay on SK-OV-3 ovarian; -54.5% (active) in the assay on IGROV1 ovarian. Further, the growth in the assay with OVCAR-3 ovarian is -36.9% (active); in the assay on NCI/ADR-RES ovarian, 94.5%; in the assay with T-47D breast, 16.5%; with MDA-MB-435 melanoma, -43.8% (active); in the assay on SW-620 colon, -27% (active); in the assay with MCF7 breast, -18.4% (active). Also, the values for the growth with HCT-116 colon, with HCC-2998 colon and in the assay with KM12 colon were -51% (active), -70.5% (active) and -97.7% (active), respectively.

Turning to `CNc1ccc(N)cc1`, the growth in the assay with SR leukemia is 119%; in the assay with OVCAR-8 ovarian it was 113%; with OVCAR-5 ovarian, 106%; with OVCAR-4 ovarian, 89.6%; with SK-OV-3 ovarian it was 114%; with IGROV1 ovarian, 101%. For the same compound, the growth with OVCAR-3 ovarian was 112%; in the assay with HS 578T breast, 109%; in the assay with NCI/ADR-RES ovarian, 87.6%; with T-47D breast it was 119%; in the assay with BT-549 breast it was 87.6%; with MDA-MB-435 melanoma, 96.2%. Further, the growth with SW-620 colon is 104%; with MCF7 breast, 96.3%; in the assay with HCT-116 colon, 107%; with KM12 colon it was 107%.

Turning to `CN(Cc1cnc2nc(N)nc(N)c2n1)c1ccc(C(=O)NC(CCC(=O)O)C(=O)O)cc1` (configuration not stated), the growth with RPMI-8226 leukemia was 37.3%; with OVCAR-8 ovarian it was 24%; with OVCAR-5 ovarian, 44.9%; in the assay with OVCAR-4 ovarian it was 61.3%; in the assay with SK-OV-3 ovarian, 59.3%; in the assay on IGROV1 ovarian, 31.2%. Besides, the growth in the assay with OVCAR-3 ovarian is 37.8%; with HS 578T breast it was 76.6%; in the assay on NCI/ADR-RES ovarian, 26.7%; in the assay with T-47D breast, 67.6%; in the assay on BT-549 breast, 48.4%; in the assay with MDA-MB-435 melanoma, 30.6%. Besides, the growth in the assay with SW-620 colon is 27.5%; in the assay with MCF7 breast, 24.3%; in the assay with HCT-116 colon, 20.6%; in the assay with HCC-2998 colon it was 27.7%; with KM12 colon, 32.4%.

As to `O=C1c2ccccc2C(=O)N1c1ccccc1`, the growth was 85.7% with SR leukemia; 119% in the assay on RPMI-8226 leukemia; 107% in the assay on OVCAR-5 ovarian; 105% with OVCAR-4 ovarian; 99.1% in the assay with SK-OV-3 ovarian; 105% with IGROV1 ovarian. The growth was 108% with OVCAR-3 ovarian; 105% in the assay on NCI/ADR-RES ovarian; 95.7% in the assay on T-47D breast; 107% with BT-549 breast; 98.7% with MDA-MB-435 melanoma; 109% in the assay on SW-620 colon. For the same compound, the growth in the assay on MCF7 breast is 96.6%; in the assay on HCT-116 colon it was 105%; in the assay with HCC-2998 colon, 102%; in the assay on KM12 colon, 107%.

For the compound `O=C1C=CC(=O)N1C1c2ccccc2-c2ccccc21`, the growth in the assay with SR leukemia was -26.9% (active); in the assay with RPMI-8226 leukemia it was 90.7%; in the assay on OVCAR-5 ovarian, 109%; in the assay on OVCAR-4 ovarian, 110%; in the assay with SK-OV-3 ovarian, 96.5%; in the assay with IGROV1 ovarian, 99.4%. The growth in the assay with OVCAR-3 ovarian is 35.4%; in the assay with HS 578T breast it was 102%; in the assay on NCI/ADR-RES ovarian it was 100%; with T-47D breast, 73.6%; in the assay with MDA-MB-435 melanoma it was 110%; with SW-620 colon it was 14.7%. Moreover, the growth is 85.8% in the assay on MCF7 breast, 97.9% in the assay on HCT-116 colon and 107% with KM12 colon.

As for `CN(C)CCOc1ccc2c(c1)C(=O)/C(=C\c1ncc([N+](=O)[O-])n1C)C2`, the growth in the assay on RPMI-8226 leukemia was 9.88% (active); with OVCAR-8 ovarian, 1.01% (active); with OVCAR-5 ovarian it was -21.1% (active); with OVCAR-4 ovarian, -49.1% (active); with SK-OV-3 ovarian, -42.6% (active); with IGROV1 ovarian, -47.7% (active). Also, the growth in the assay on OVCAR-3 ovarian was -59% (active); in the assay on NCI/ADR-RES ovarian it was -1.71% (active); with T-47D breast, 25.4%; in the assay on MDA-MB-435 melanoma it was -73.6% (active); with SW-620 colon, -31.6% (active); with MCF7 breast it was -30.7% (active). Also, the growth was -5.59% (active) in the assay with HCT-116 colon, -86.1% (active) in the assay with HCC-2998 colon and -68% (active) in the assay with KM12 colon.

In the case of `CCCCCCCCCCCCCCCCN(CC)CC`, the growth is -60.1% (active) in the assay on RPMI-8226 leukemia; -38.3% (active) in the assay on OVCAR-8 ovarian; -57.3% (active) with OVCAR-5 ovarian; -6.38% (active) in the assay on OVCAR-4 ovarian; -46.1% (active) in the assay on SK-OV-3 ovarian; -90.5% (active) in the assay on IGROV1 ovarian. For the same compound, the growth with OVCAR-3 ovarian is -58.6% (active); in the assay with HS 578T breast it was -25.1% (active); with NCI/ADR-RES ovarian, -71.1% (active); in the assay on T-47D breast it was 2.05% (active); in the assay with BT-549 breast, -36.8% (active); in the assay on MDA-MB-435 melanoma, -80.8% (active). Further, the growth in the assay with SW-620 colon is -69.1% (active); with MCF7 breast, -68.6% (active); in the assay on HCT-116 colon it was -52.5% (active); with HCC-2998 colon, -97.1% (active); in the assay on KM12 colon, -57% (active).

As to `CCN(CC)CCOc1ccc(-c2nc3cc(Cl)ccc3s2)cc1`, the growth is -69.6% (active) with SR leukemia; -12.2% (active) in the assay on RPMI-8226 leukemia; -0.127% (active) in the assay on OVCAR-5 ovarian; 58.5% in the assay with OVCAR-4 ovarian; 59.9% in the assay on SK-OV-3 ovarian; -27.3% (active) in the assay on IGROV1 ovarian. For the same compound, the growth was -4.49% (active) in the assay on OVCAR-3 ovarian; -29.2% (active) with HS 578T breast; 22% with T-47D breast; 68% in the assay on BT-549 breast; -51.1% (active) in the assay on MDA-MB-435 melanoma; -52.9% (active) in the assay on SW-620 colon. The growth was 9.23% (active) with MCF7 breast, -69.3% (active) in the assay with HCT-116 colon, -97.2% (active) in the assay on HCC-2998 colon and -99.2% (active) with KM12 colon.

The values are drawn from PubChem BioAssay (NCI).
